Compounds without any hit were thinned out: in the full panel of roughly 83,000, 20% have a hit.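 Note: values are percent growth. 100 is the growth of untreated cells, values between 100 and 0 indicate rising inhibition; between -100 and 0 indicates cell death.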 Unmarked numbers belong to inactive results. Calls of active or inactive are those of the source. How the source made its calls: active means growth percent below 10; inactive means the rest.
Legend:
Assay in all cases: NCI-60 one-dose screen, 48 h (100 = growth as untreated, 0 = no growth, -100 = all killed)
RPMI-8226 leukemia = conditions: 10 µM
OVCAR-8 ovarian = conditions: 10 µM
OVCAR-4 ovarian = conditions: 10 µM
SK-OV-3 ovarian = conditions: 10 µM
IGROV1 ovarian = conditions: 10 µM
OVCAR-3 ovarian = conditions: 10 µM
HS 578T breast = conditions: 10 µM
NCI/ADR-RES ovarian = conditions: 10 µM
T-47D breast = conditions: 10 µM
BT-549 breast = conditions: 10 µM
MDA-MB-435 melanoma = conditions: 10 µM
MCF7 breast = conditions: 10 µM unless noted
HCT-116 colon = conditions: 10 µM
HCC-2998 colon = conditions: 10 µM
KM12 colon = conditions: 10 µM
OVCAR-5 ovarian = conditions: 10 µM
SW-620 colon = conditions: 10 µM

SMILES | growth (RPMI-8226 leukemia) | growth (OVCAR-8 ovarian) | growth (OVCAR-4 ovarian) | growth (SK-OV-3 ovarian) | growth (IGROV1 ovarian) | growth (OVCAR-3 ovarian) | growth (HS 578T breast) | growth (NCI/ADR-RES ovarian) | growth (T-47D breast) | growth (BT-549 breast) | growth (MDA-MB-435 melanoma) | growth (MCF7 breast) | growth (HCT-116 colon) | growth (HCC-2998 colon) | growth (KM12 colon) | growth (OVCAR-5 ovarian) | growth (SW-620 colon)
O=C(Nc1ccccc1C(=O)NCC1CC1)c1cccs1 | 97.4% | 99.4% | 98.7% | 110% | 118% | 117% | 114% | 101% | 106% | 99.9% | 105% | 106% | 93.7% | 103% | 107% | – | –
CN(C)c1ccc2oc(=O)c3ccccc3c2c1 | 74.1% | 104% | 69.2% | 101% | 95.3% | 103% | – | 94.9% | 96.1% | 40.3% | 109% | 72.9% | 83.2% | 88.5% | 90.9% | 91.9% | 85.2%
Nc1ccccc1SC(CC(=O)c1ccccc1)c1c(Cl)cccc1Cl (stereo not drawn) | – | 68.7% | 66% | 73.3% | 62.7% | 46.5% | 84.9% | 69.2% | 69.4% | 68% | 39.7% | 14.8% | -29.7% (active) | 86.9% | 33.1% | 89.6% | 10.2%
Cc1cc(NC(=O)CSCC(=O)O)no1 | 120% | 99.3% | 107% | 99.3% | 114% | 123% | 78% | 107% | – | – | 105% | 91.9% | – | 113% | 107% | 99.6% | 102%
C=C[Si](OC(C)=O)(OC(C)=O)OC(C)=O | 95.9% | 109% | 110% | 96.7% | 97.2% | 108% | 107% | 104% | 93.6% | 95.9% | 99.6% | – | 100% | 103% | 104% | – | 101%
COc1ccc2c(NCCCCCCCCNc3c4ccccc4nc4cc(OC)ccc34)c3ccccc3nc2c1 | -60.3% (active) | -42.6% (active) | -96.6% (active) | -100% (active) | – | -100% (active) | -45.9% (active) | 9.56% (active) | -74.6% (active) | -95.9% (active) | -100% (active) | -100% (active) | – | -100% (active) | -100% (active) | -91.8% (active) | –
CC(=O)C1CCCCC1 | 96.4% | 95% | – | 103% | 106% | 110% | 104% | 107% | – | 99.9% | 104% | 97.9% | 102% | 103% | 100% | 107% | 100%
CCCCCCCCCCCCCC(=O)Oc1ccc[nH]c1=O | 95.7% | 94.9% | 102% | 88.8% | 97.8% | 103% | 98.1% | 99.8% | – | 94.4% | 113% | – | 94.6% | 109% | 92.7% | 97.1% | 101%
OC1CCCc2ccccc21 (stereo not drawn) | 104% | – | 99.2% | 98.7% | 97% | 110% | 96.8% | 108% | 101% | 98.1% | 104% | 94.1% | 111% | 119% | 109% | 100% | 107%
COc1ccc2c(c1)CCc1c-2n[nH]c1-c1[nH]nc2c1CCc1cc(OC)ccc1-2 | 61.2% | 84.7% | 77.3% | 77% | 62.4% | 41.3% | 48.7% | 33.9% | – | 54.6% | -5.37% (active) | – | 32.4% | 80.9% | 47.6% | 89.6% | 45%
COc1ccccc1N1CCN(C(=S)Nc2ccccc2)CC1 | 90.9% | 97.6% | 108% | 99.5% | 98.9% | – | 104% | 95.8% | 90.9% | 91.7% | 102% | 99.5% | 103% | 134% | – | 107% | 103%
OCCN(CCO)C(=S)S | 111% | 100% | 118% | 127% | 111% | 121% | 99.7% | 105% | – | 110% | 108% | 98.2% | 109% | – | 107% | – | 106%
O=C(CCNNC(=O)c1ccncc1)NCc1ccccc1 | 87.2% | 100% | 96.3% | 104% | 92.3% | 102% | – | 96.5% | 94.4% | 134% | 95.7% | – | 105% | 111% | 97.5% | 105% | 96%
O=C(O)c1ccc(S(=O)(=O)O)cc1 | 98% | – | 104% | 112% | – | 119% | 87.6% | 100% | 106% | 121% | 114% | 96.2% | 108% | 105% | 109% | – | 104%
O=C(CC(=O)c1ccccc1O)c1ccccc1 | 87.6% | 73% | 90.6% | 98.9% | 98.3% | 90.9% | 106% | 64.4% | 79.7% | 77.5% | 102% | – | 76.6% | 107% | 92.8% | – | 86.4%
COC(=O)CCCCC1=CCC2C(=O)C=C(O)C2C1 (stereo not drawn) | 100% | 98% | 103% | 98.6% | 103% | – | 108% | 103% | 98.9% | 98.7% | 110% | 94.9% | 102% | 132% | – | 107% | 106%
CCc1nn(Cc2ccccc2)c2nc(C)c(CCc3ccccc3)c(Cl)c12 | 72% | – | 86.2% | 97.1% | – | 109% | 92.2% | 92% | 59.2% | 99.3% | 92.4% | 82.7% | – | 101% | 101% | 95.1% | 99.2%
Cc1cc2nc(CC(=O)c3cccc([N+](=O)[O-])c3)c(=O)[nH]c2cc1C | 88.4% | 92.7% | 89.4% | 108% | 91.4% | 102% | 72.6% | 83.9% | – | 87% | 93.9% | 74.8% | 54.8% | 89.9% | 86.6% | – | 93.7%
c1ccc(Cc2ccccc2)cc1 | 107% | – | 109% | 113% | – | 108% | 76.6% | 104% | 93.4% | 123% | 112% | 113% | 114% | 106% | 98.9% | 99.3% | 106%
CC1(C)S(=O)(=O)OCCOS1(=O)=O | 104% | 99.2% | 102% | 111% | 108% | 110% | 106% | 103% | – | 100% | 103% | 97.1% | 94.6% | 113% | 106% | 110% | –
CCOC(=O)c1cc(/C=C/c2ccc(Cl)cc2Cl)on1 | 2.84% (active) | 24.1% | 76% | 104% | 82.2% | 24.4% | 71.8% | -34.9% (active) | – | 26.3% | 66.8% | – | -86.6% (active) | 82% | -29.7% (active) | 58.8% | -13.6% (active)
